The campaign covered roughly 91,000 compounds. About 290 (0.32%) were called active. Another 7% or so got no clear call; they are omitted. Calls come from the whole dose curve; as a rule, active = well fitted inhibition curve with a large enough effect; inconclusive = small, poorly fitted or top-dose-only effect; inactive = no such curve, though single readings can be large or run the other way. Many of the other results were omitted from the sample, so actives are more common in it than they were.
% is set by controls: 0 for no effect and ±100 for the full control effect; potency is the fitted concentration of half-maximal effect.

Chain of Single-stranded DNA cytosine deaminase (Homo sapiens) (Q9GZX7 whole entry, looked up): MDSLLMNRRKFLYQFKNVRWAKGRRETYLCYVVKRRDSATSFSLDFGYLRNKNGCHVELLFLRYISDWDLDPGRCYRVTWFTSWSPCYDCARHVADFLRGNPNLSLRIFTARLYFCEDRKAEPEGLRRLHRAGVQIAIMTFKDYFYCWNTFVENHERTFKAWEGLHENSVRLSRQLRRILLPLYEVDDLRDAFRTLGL

The assay addresses Single-stranded DNA cytosine deaminase (Homo sapiens) (UniProt Q9GZX7). Nature of the assay: Primary qHTS assay for inhibitors of Activation Induced Cytidine Deaminase (AID): AID signal. Note: nearly all actives have a fitted effect of over 25% in size. Particulars: AID deamination FRET fluorescence, UDG-coupled, 4 h; series mostly up to 115 µM; activity change, negative = inhibition: at the top concentration.
In the case of `O=C(NC/C(=N/NC(=O)c1cccnc1)c1ccccc1)c1ccccc1`, the “activity change, negative = inhibition” value was -6.31% (inactive).

Take `N#Cc1cccc(NC(=S)NCCc2ccccc2)c1`: the “activity change, negative = inhibition” value is -15.4% (inactive).

For the compound `CCn1c(CNC(=O)C23CC4CC(CC(C4)C2)C3)nnc1SCC(=O)Nc1ccc(OC)cc1`, the “activity change, negative = inhibition” value is -13.2% (inactive).

In the case of `CCCCNC(=O)Nc1ccccc1CC(N)=O`, the “activity change, negative = inhibition” value is -1.59% (inactive).

With `CCOc1ccc(C(=O)CCC(=O)OCC(=O)c2ccc3c(c2)OCCO3)cc1`, the “activity change, negative = inhibition” value was 20.4% (inactive).

For `Cc1cccc(CC(=O)N2CC(=O)Nc3ccc(F)cc3C2c2ccccc2)c1` (configuration not stated), the “activity change, negative = inhibition” value was -10.3% (inactive).

For `Cc1ccc(NC(=O)CCc2nc3cc(Cl)ccc3n(CC(C)C)c2=O)cc1`, the “activity change, negative = inhibition” value was 1.54% (inactive).

As to `CC(=O)N1CCC(NC(=O)c2cc(C)nc3cc(F)ccc23)CC1`, the “activity change, negative = inhibition” value is 9.52% (inactive).

With `Cc1nnc(SCC(=O)NCc2ccccc2Cl)c2nn(-c3ccccc3)c(C)c12`, the “activity change, negative = inhibition” value was 18.6% (inactive).

For `O=C(COc1ccccc1)NCc1ccc2c(c1)CCN2C(=O)c1ccc(F)cc1`, the Potency was 22.4 µM (active).

On to `CCN(C(=O)C1CCN(c2nc3ccccc3o2)CC1)c1ccc(F)c(F)c1`, for which the “activity change, negative = inhibition” value is -14% (inactive).

Take `COCCNc1nc(-c2ccccc2)c2cc(Br)ccc2n1`: the “activity change, negative = inhibition” value was -17.5% (inactive).

As for `COc1cc(CN(C(=S)NCC(=O)NCc2ccccc2Cl)C2CCCC2)cc(OC)c1OC`, the “activity change, negative = inhibition” value is -11.1% (inactive).

`COC(=O)C(C)(NC(=O)CCC(=O)c1ccccc1)c1ccccc1` (configuration not stated): the “activity change, negative = inhibition” value was -8.13% (inactive).

`Cc1cc(C(C)(C)C)cc(C)c1CS(=O)Cc1ccc(F)cc1` (configuration not stated): the “activity change, negative = inhibition” value was -27.6% (inactive).

On to `Cc1nn(C)c2c(=O)n(CC(=O)NCc3ccccc3)ccc12`, for which the “activity change, negative = inhibition” value was -12.6% (inactive).

Regarding `C(=C\c1ccccc1)/CNC1CC1`, the “activity change, negative = inhibition” value is -7.64% (inactive).

`COc1cc(C2CC(=O)Nc3nc(-c4ccccc4)[nH]c(=O)c32)ccc1OCc1ccc(F)cc1` (configuration not stated): the “activity change, negative = inhibition” value is -1.85% (inactive).

Turning to `O=C(O)C1CCN(C(=O)Cn2ccc3c(Br)cccc32)CC1`, the “activity change, negative = inhibition” value is 10.4% (inactive).

For the compound `Cc1ccc2[nH]c(=O)c(-c3noc(CCCC(=O)NC4CCCCC4)n3)cc2c1`, the “activity change, negative = inhibition” value was 11% (inactive).

Take `N#Cc1c(SCC(=O)N2CCCC2)nc(N2CCOCC2)c2c1CCCC2`: the “activity change, negative = inhibition” value is -14.6% (inactive).

With `O=C1c2ccccc2C(=Cc2ccc(Cl)cc2)c2ccccc21`, the “activity change, negative = inhibition” value was -10.6% (inactive).

As to `CCNCc1ccccc1C(F)(F)F`, the “activity change, negative = inhibition” value is -1.7% (inactive).

In the case of `Cc1cc(-c2ccccc2)c(-c2nc3ccccc3s2)[nH]1`, the “activity change, negative = inhibition” value is 67.1% (inactive).

`Cc1sc(NC(=O)Cc2ccccc2)c(C#N)c1C`: the “activity change, negative = inhibition” value was 8.65% (inactive).

As to `CCCn1c2ccccc2c2cnn(CC(=O)N(CC)c3cc(C)ccc3C)c(=O)c21`, the Potency is 35.5 µM (active).

As for `CN(Cc1c(F)cccc1Cl)C(=O)c1ccc(NS(C)(=O)=O)cc1`, the “activity change, negative = inhibition” value is -4.28% (inactive).

Turning to `O=C(/C=C/c1cccs1)N1CC=C(c2ccccc2)CC1`, the “activity change, negative = inhibition” value was -1.83% (inactive).

`Cc1ccc2c(c1)-c1cccc3cccc(c13)C2=O`: the “activity change, negative = inhibition” value is -3.02% (inactive).

As to `O=C(CSc1ccc2c(c1)OCCO2)Nc1ccc2c(c1)OCCO2`, the “activity change, negative = inhibition” value is -9.11% (inactive).

In the case of `COc1cc(/C=C2/NC(=O)NC2=O)cc(I)c1OCC(=O)O`, the “activity change, negative = inhibition” value was 9.59% (inactive).

Regarding `Cc1cc(NC(=O)c2ccc(F)cc2F)n(CCC#N)n1`, the “activity change, negative = inhibition” value was 2.66% (inactive).

As for `O=C(NC(c1ccccc1)c1ccccn1)c1cc[n+]([O-])cc1` (configuration not stated), the “activity change, negative = inhibition” value is 5.75% (inactive).

`Cc1cc(O)c2c(C)c(CC(=O)Nc3nc4ccccc4[nH]3)c(=O)oc2c1`: the “activity change, negative = inhibition” value is 1.17% (inactive).

As for `CC(C)c1ccc(NC(=O)CSc2nc3ncc(Cl)cc3[nH]2)cc1`, the “activity change, negative = inhibition” value was -2.2% (inactive).

Consider `CCn1nnc(NC(=O)c2cc3ccccc3cc2OC)n1`, for which the “activity change, negative = inhibition” value was -11.7% (inactive).

With `Nc1nnnn1Cc1nnc(SCc2ccc(F)cc2)n1-c1ccccc1`, the “activity change, negative = inhibition” value is -7.07% (inactive).

For the origin of these results see PubChem BioAssay AID1347428 (National Center for Advancing Translational Sciences (NCATS), 2020).
